Among all 2,100 compounds or so, about 770 (37%) were called active.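 Rule for the calls: active = by-eye trace score of 1 for enhancers or -1 for inhibitors, so actives lie on both sides (some results past the limit were not filed as active); inactive = score 0, or 3 fluorescent, or 4 baseline rise.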 The list shows a part of the results.

The target of this experiment is G protein-activated inward rectifier potassium channel 2 (Homo sapiens) + G protein-activated inward rectifier potassium channel 1 (Homo sapiens) (UniProt P48051+P48549). Description: GIRK1/2 thallium flux modulators, retest, confirmation, cell-based, HEK293 rmGlu8/hGIRK1/2, FluoZin-2 (AID 623911). The conditions noted are these: HEK293 rmGlu8/hGIRK1/2, thallium flux FluoZin-2; actives lie on both sides; glutamate co-added at its EC20 level.
Sequence of G protein-activated inward rectifier potassium channel 2 (Homo sapiens) + G protein-activated inward rectifier potassium channel 1 (Homo sapiens) (P48051 whole entry, looked up): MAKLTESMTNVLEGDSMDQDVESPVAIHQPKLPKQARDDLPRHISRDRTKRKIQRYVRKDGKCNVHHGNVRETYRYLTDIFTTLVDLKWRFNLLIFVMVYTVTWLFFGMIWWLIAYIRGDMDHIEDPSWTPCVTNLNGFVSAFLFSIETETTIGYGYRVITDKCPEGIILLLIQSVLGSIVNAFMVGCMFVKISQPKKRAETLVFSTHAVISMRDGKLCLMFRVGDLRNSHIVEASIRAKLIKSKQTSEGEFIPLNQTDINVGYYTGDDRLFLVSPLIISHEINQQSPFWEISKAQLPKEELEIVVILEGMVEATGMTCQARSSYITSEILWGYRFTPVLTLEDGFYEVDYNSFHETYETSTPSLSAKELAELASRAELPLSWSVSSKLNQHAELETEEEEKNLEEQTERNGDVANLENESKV
Sequence of G protein-activated inward rectifier potassium channel 2 (Homo sapiens) + G protein-activated inward rectifier potassium channel 1 (Homo sapiens) (P48549 whole entry, looked up): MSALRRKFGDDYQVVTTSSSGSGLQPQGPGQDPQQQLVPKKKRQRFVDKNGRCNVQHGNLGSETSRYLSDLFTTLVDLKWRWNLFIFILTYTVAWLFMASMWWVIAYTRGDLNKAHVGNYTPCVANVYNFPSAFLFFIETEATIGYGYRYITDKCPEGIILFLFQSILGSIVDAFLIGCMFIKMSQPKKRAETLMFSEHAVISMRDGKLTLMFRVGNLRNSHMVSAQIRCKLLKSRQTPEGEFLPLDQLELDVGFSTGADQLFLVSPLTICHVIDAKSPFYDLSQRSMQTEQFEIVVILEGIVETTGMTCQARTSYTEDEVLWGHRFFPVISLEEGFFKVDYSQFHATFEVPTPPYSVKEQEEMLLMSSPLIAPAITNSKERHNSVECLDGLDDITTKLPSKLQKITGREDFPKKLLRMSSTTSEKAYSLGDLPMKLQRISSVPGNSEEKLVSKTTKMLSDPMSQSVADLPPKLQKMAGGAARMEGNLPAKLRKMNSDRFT
On to `O=C(NC(=S)NC1CCCCCC1)c1cncc(Br)c1`, for which the manual score was 0 (inactive).

For `Fc1cc(Br)ccc1NC(=S)NCCc1ccccc1`, the manual score is 0 (inactive).

For `O=C1c2ccccc2NC(c2ccc(-c3cccc(Cl)c3)o2)N1O` (centres undefined), the manual score was 0.5 (inactive).

As to `CC1(C)CC(=O)C2=C(C1)OC(/N=C/N1CCOCC1)=C(C#N)C2c1ccccc1` (centres undefined), the manual score was -1 (active).

For the molecule `S=C(N/N=C/c1ccccc1)N1CCOCC1`, the manual score is 0.5 (inactive).

As for `CC(C)c1nc(=S)n(-c2ccccc2)[nH]1`, the manual score was 0 (inactive).

Turning to `COc1ccc(CNc2nc(-c3cccnc3)nn2C(=O)c2ccco2)cc1`, the manual score is 0 (inactive).

Regarding `O=C1/C(=C\c2ccccn2)SC(=S)N1Nc1ncc(C(F)(F)F)cc1Cl`, the manual score was 0 (inactive).

`O=C(CCc1nc(-c2ccccc2F)no1)NCCN1CCN(Cc2ccccc2)CC1`: the manual score is 0 (inactive).

Regarding `O=C(Nc1nnc(-c2ccc3c(c2)CCCC3)o1)c1ccc(Cl)cc1Cl`, the manual score was 1 (active).

On to `O=C(CSc1nnnn1-c1ccc(O)cc1)Nc1cccc(S(=O)(=O)N2CCCC2)c1`, for which the manual score is -1 (active).

With `O=C(CNC(=S)NC(=O)c1ccco1)c1ccccc1`, the manual score is 1 (active).

As to `Cc1cc(N2CCN(c3ccccc3)CC2)nc(NCc2ccccc2)n1`, the manual score is 0 (inactive).

In the case of `COC(=O)c1sccc1NC(=O)CSc1ccccc1NS(=O)(=O)c1ccccc1Cl`, the manual score is 0 (inactive).

In the case of `CCC(=O)Nc1ccc2c(c1)ncn2-c1ccc(OC)cc1`, the manual score was 0 (inactive).

As to `CC(C)(C)NC(=O)C(=O)NNC(=O)c1ccc(C(C)(C)C)cc1`, the manual score was 1 (active).

Turning to `Cc1nc2ccc(NS(=O)(=O)c3ccc4c(c3)OCCO4)cc2s1`, the manual score is 0 (inactive).

Turning to `CSCSC1=C(C#N)C(c2ccccc2Cl)C(C(C)=O)=C(C)N1` (centres undefined), the manual score is -1 (active).

Turning to `CC(C)Cn1cnc2sc3c(c2c1=N)CCCC3`, the manual score was -1 (active).

Regarding `O=c1[nH]c(SCc2ccccc2Cl)nc2c1CCCC2`, the manual score was 0 (inactive).

Turning to `Cc1cccc(N2C(=O)CS/C2=N\NC(=O)c2ccc(Cl)cc2)c1C`, the manual score was 1 (active).

`O=C(NC(=S)Nc1ccc(N2CCCCC2)cc1)c1ccco1`: the manual score is 1 (active).

For the molecule `O=C1CN(C(=O)CSc2nc3ccccc3c(=O)n2Cc2ccc(F)cc2)c2ccccc2N1`, the manual score was 0.5 (inactive).

For `Cc1c(C(=O)O)c(=S)sn1CCOc1ccccc1`, the manual score was 0 (inactive).

`COCCCN1C(=O)C(=O)/C(=C(/O)c2ccc(C)cc2)C1c1ccccc1` (centres undefined): the manual score is 0 (inactive).

On to `Cc1c(C(=O)NC(=S)Nc2ccccc2N2CCCC2)cccc1[N+](=O)[O-]`, for which the manual score was 0 (inactive).

On to `CN=C(C)C1=C(O)C(C(=O)OC)C(C)(C)CC1=O` (centres undefined), for which the manual score was 0 (inactive).

Regarding `O=C(Nc1nnc(-c2ccco2)o1)c1ccc2ccccc2c1`, the manual score is 1 (active).

For `O=C(C1CCN(S(=O)(=O)c2cccc3cccnc23)CC1)N1CC=C(c2ccccc2)CC1`, the manual score was -1 (active).

In the case of `COc1ccc(N(CC(=O)NCCSc2ccccn2)S(C)(=O)=O)cc1Cl`, the manual score was 0 (inactive).

Take `COc1ccc(NC2=Nc3cccc4cccc2c34)cc1OC`: the manual score was 0 (inactive).

Turning to `CN1CCN(C(=S)NC(=O)/C=C/c2cccc3ccccc23)CC1`, the manual score is 0 (inactive).

Take `CCOC(=O)C(CC)n1cnc2c(nnn2-c2ccc(OC)cc2)c1=O` (centres undefined): the manual score is 0 (inactive).

Consider `Cc1ccc(NC(=O)CN2c3cccc4cccc(c34)S2(=O)=O)cc1S(=O)(=O)N1CCOCC1`, for which the manual score is 1 (active).

`Oc1[nH]c2ccccc2c1N=Nc1nc2ccccc2s1`: the manual score was 1 (active).

Take `Fc1ccc(NC(=S)N/N=C/c2cccc(Br)c2)c(F)c1`: the manual score was 0 (inactive).

Turning to `Cc1ccc(N=C2CCCN2Cc2ccccc2)c(C#N)c1`, the manual score is -1 (active).

As for `CN(CCNC(=O)c1cc2c(=O)n(C)c3ccccc3c2n1C)Cc1ccccc1`, the manual score was -1 (active).

Turning to `CCCCNC(=S)NC(=O)c1ccc(Cl)cc1Cl`, the manual score was 1 (active).

Turning to `S=C(Nc1ccc(Cl)cc1)c1nc2ccccc2[nH]1`, the manual score was 1 (active).

As for `Cc1cccc(C(=O)CC(=O)c2cc(Cl)ccc2O)c1`, the manual score was 0.5 (inactive).

With `COc1ccc(C(=O)NC(=S)N(Cc2ccccc2)Cc2ccccc2)cc1`, the manual score was 1 (active).

Consider `CN1C(=O)C2(C(C#N)=C(N)N(c3cc(Cl)cc(Cl)c3)C3=C2C(=O)CCC3)c2ccccc21` (centres undefined), for which the manual score was 0 (inactive).

In the case of `Clc1ccccc1-c1nnc2sc(-c3ccc4c(c3)OCO4)nn12`, the manual score was 0 (inactive).

With `CC(C)CNC(=S)NC(=O)c1ccccc1Cl`, the manual score was 0 (inactive).

Turning to `Cc1cc(/C=c2/sc3nc4ccccc4n3c2=O)c(C)n1-c1ccccn1`, the manual score is 0 (inactive).

Take `C=CCN1CCN(C(c2ccc(Cl)cc2)c2nnnn2CCc2ccc(OC)c(OC)c2)CC1` (centres undefined): the manual score is -1 (active).

Consider `CCCOC(=S)NC(=O)c1sc2ccccc2c1Cl`, for which the manual score was 1 (active).

On to `COc1ccc(/C(C)=N/NC(=S)NCc2ccco2)cc1`, for which the manual score is 0 (inactive).

Turning to `O=C1OC2(CCCCC2)OC(=O)C1=CNc1nc2ccccc2s1`, the manual score is 1 (active).

For `CCC/C(=N/NC(=O)c1cccc(Cl)c1)c1ccccc1`, the manual score is 0 (inactive).

On to `O=C(Nc1ccc(Br)cc1)C1CCC(=O)N1Cc1ccccc1Cl` (centres undefined), for which the manual score was 0 (inactive).

As to `Cc1cc(C=C2C(=O)c3ccccc3C2=O)c(C)n1-c1ccccc1`, the manual score was 0.5 (inactive).

Turning to `O=c1c2cccnc2[nH]c(=S)n1CCCN1CCN(c2ccc(F)cc2)CC1`, the manual score is 0 (inactive).

In the case of `O=C(CSc1nc(O)cc(=O)n1-c1ccccc1)N1CCCCC1`, the manual score is 0 (inactive).

Turning to `Clc1cccc(CSc2nnc(-c3ccccn3)n2Cc2ccco2)c1`, the manual score is 0 (inactive).

For `Cc1ccccc1C(=O)NNC(=S)NC(=O)c1ccc(Cl)cc1Cl`, the manual score was 1 (active).

As to `CCOC(=O)c1c(-c2ccccc2)csc1NC(=S)NC`, the manual score was 1 (active).

As to `O=C(/C=C/c1ccccc1)C1C(=O)c2ccccc2C1=O`, the manual score is 1 (active).

As to `CC1CCCC(NC(=S)Nc2ccc(SC(F)F)cc2)C1C` (centres undefined), the manual score was 1 (active).

As to `O=S(=O)(Nc1ccc(S(=O)(=O)Nc2cccc3ccccc23)cc1)c1ccccc1`, the manual score was 0 (inactive).

Consider `CCc1cc2cccc(C)c2nc1SCC(=O)c1ccc(NC(C)=O)cc1`, for which the manual score is 0 (inactive).

Regarding `O=C(Nc1nc(=O)c2ccccc2s1)c1ccc(F)cc1`, the manual score is 1 (active).

Turning to `CCOc1ccc(-c2nc(-c3ccc(OC)c(OC)c3)no2)cc1OCC`, the manual score is 0 (inactive).

For `CC(=O)c1cccc(NC(=S)NC(=O)c2cccc(Cl)c2)c1`, the manual score was 1 (active).

As for `O=C(Nc1nnc(-c2ccc(Cl)cc2)o1)c1ccc(N2C(=O)CCC2=O)cc1`, the manual score was 0 (inactive).

Regarding `CCc1nnc(NS(=O)(=O)c2ccc(NC(=S)NC(=O)c3ccccc3)cc2)s1`, the manual score was 0 (inactive).

In the case of `CCOC(=O)c1ccc(N2C(=O)C(O)=C(C(C)=O)C2c2ccccc2)cc1` (centres undefined), the manual score was 0 (inactive).

As to `O=C(NC(=S)Nc1ccc2c(c1)OCCO2)c1ccccc1`, the manual score was 0.5 (inactive).
